PubChem BioAssay AID493085 (Broad Institute, 2011)
The whole screen tested about 2,400 compounds, of which about 360 (15%) were called active. Another 5% or so got no clear call; they are omitted.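 The calls were made as follows: active = falling-signal curve with half-maximal concentration at or below ten times the top tested dose; inconclusive = flat fit at 30 to 70% inhibition, or poor fit; inactive = signal rise, flat within 30%, or potency beyond limit.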 Only a sample is shown. Results with a measured potency or affinity are listed apart.

Assay: dox-induced RFP signal loss in R4-3T3 cells – cell-based, NIH3T3 R4, HSE-GFP and Tet-On RFP, cherry-pick, set 3, dose response (AID 493085);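 also: cells heat shocked 2 h at 42 °C with doxycycline to induce reporters; 0% = neutral control wells and -100% = didemnin B control at 400 nM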
Conditions: NIH3T3 R4 HSE-GFP/Tet-RFP reporter, fluorescence, 48 h; series mostly up to 19.5 µM; activity change, negative = inhibition: at the top concentration

Activity change, negative = inhibition, inactive:
CCOc1ccc(NC(=S)Nc2ccc(OC(F)(F)F)cc2)cc1 -9.64%
CSc1ccccc1NC(=O)C1=CC(c2ccc(C)cc2)=NS(=O)(=O)N1C -10.2%
Cc1[nH]c(=O)c(C#N)cc1-c1csc(-c2ccccc2)n1 0.405%
COC(=O)CCC(=O)NNC(=O)c1cccc(Br)c1 6.48%
COc1ccccc1CCC(=O)OCC(=O)Nc1cccc(S(=O)(=O)N2CCOCC2)c1 -6.16%
CCOC(=O)C1=C(C)N(CCC(=O)O)C(=O)NC1c1ccccc1Cl (centres undefined) -13.5%
COc1ccc(/C=C(\C#N)C(=O)Nc2cc(C)c(Cl)cc2OC)cc1O -14.6%
CSc1nccn1C(=O)c1ccccc1[N+](=O)[O-] -2.94%
Cc1ccc(-n2cc(C(=O)c3ccccc3O)cn2)cc1 -6.36%
O=C(CSc1nc2ccccc2s1)N/N=C/c1ccccc1C(=O)O -11.6%
CC(C)c1ccccc1-n1c(-c2cccnc2)n[nH]c1=S -4.65%
COc1ccccc1NC(=O)Cn1c(=O)c(N(C)C)c(N)n(C)c1=O 5.09%
COCCn1c(=O)[nH]c2cc(C(=O)NC3CCCCCC3)ccc2c1=O -0.369%
COc1cccc(NC(=O)CCSc2nnc3scc(-c4ccccc4)n23)c1 -3.84%
CCCC(NC(=O)COc1cc2c(c3oc(=O)cc(C)c13)CCC(C)(C)O2)C(=O)O (centres undefined) -3.98%
CC(C(=O)NC1CC(C)(C)NC(C)(C)C1)c1ccc([N+](=O)[O-])cc1 (centres undefined) 1.55%
CC(=O)c1cccc(NC(=O)CN2C(=O)c3ccccc3C2=O)c1 -1.97%
CCOc1ccc(/C=N/NC(=O)c2ccc(Cn3cc([N+](=O)[O-])cn3)o2)cc1 4.4%
NC(=S)N/N=C1\CC(n2nnnc2-c2ccccc2Cl)C2COC1O2 (centres undefined) -8.92%
COc1ccc(/C=N/Nc2nc(C)cc(=O)[nH]2)cc1OC 13.2%
COc1ccc(-c2nc(CNS(=O)(=O)c3ccc(OC)c(OC)c3)cs2)cc1 -23.9%
Cc1cccc(N2CCN(Cc3nc(-c4ccccc4Cl)oc3C)CC2)n1 1.41%
O=C(N/N=C/c1ccccn1)c1ccc([N+](=O)[O-])cc1 -7.84%
Oc1ccc(Br)cc1/C=N/Nc1ccccn1 25.6%
CCOC(=O)C[n+]1c(C)csc1C -3.68%
CCOc1ccc(NC(=O)C(C)NS(=O)(=O)c2ccc(NC(C)=O)cc2)cc1 (centres undefined) 5.38%
Cc1ccc(Cn2c(Sc3ncccn3)nc3c2c(=O)[nH]c(=O)n3C)cc1 -12.6%
Cc1nccn1Cc1cccc2ccccc12 -10.7%
CC(=O)NCCNC(=O)c1ccc(CSc2nc3ccccc3s2)cc1 5.39%
Cc1cc(=O)[nH]c2c1c(=O)[nH]n2C1CC(C)N(C)CC1C (centres undefined) -6.94%
C=CCOCCN(CCOCC=C)C1=NS(=O)(=O)c2ccccc21 3.73%
Cc1cc(OCC(=O)NCCc2ccc(S(N)(=O)=O)cc2)c2c(C)cc(=O)oc2c1 -1.48%
NS(=O)(=O)c1ccc(CCNCC#Cc2ccccc2)cc1 -3.99%
CCn1cc(C(=O)NCCCN2CC(C)CC(C)C2)c(=O)c2cc(S(=O)(=O)N(C)C)ccc21 (centres undefined) -8.74%
O=C(N1CCOCC1)C12CCC3CC(CC(C3)C1)C2 0.372%
CCCS(=O)(=O)c1cnc(C2COc3ccccc3O2)nc1N (centres undefined) -5.24%
C=CCn1c(C)nnc1SCC(=O)Nc1nc(C)c(C(=O)N(C)C)s1 -8.13%
O=C1CC(N2CCCCC2)C(=O)N1c1ccccc1 (centres undefined) 5.59%
Cc1ccc(-n2nc3c(=O)n(CCCC(=O)N4CCC(C(N)=O)CC4)nc(C)c3c2C)cc1 -0.762%
O=S(=O)(Nc1ccc2c(c1)OCCO2)c1cccs1 0.199%
CC1C(=O)C(C)C(c2ccco2)NC1c1ccco1 (centres undefined) -12.8%
Nc1nc2n(c1C(=O)c1ccccc1)CCC2 -5.46%
COc1ccc(N2CCN(CC(O)COCCOc3ccc(Br)cc3)CC2)cc1 (centres undefined) -12.8%
CC(C)(C)c1ccc(-c2nnc3sc(-c4ccccn4)nn23)cc1 -7.98%
Cn1c(C(=O)O)c(CC(=O)Nc2ccc3c(c2)OCCO3)c2ccccc21 -2.93%
CCCS(=O)(=O)N1CCCC(C(=O)N2CCC(Cc3ccccc3)CC2)C1 (centres undefined) -4.5%
CC(=O)Nc1ccc(-c2nnn(CC(=O)Nc3ccc4c(c3)OCO4)n2)cc1Cl -4.62%
O=C1Cc2ccccc2C(=O)N1c1cccc(Cl)c1 -1.22%
CC(C)CNC(=O)C1CCN(Cc2ccc(OCc3ccccc3)cc2)CC1 7.96%
COc1cc(NC(=O)c2cc3cccc(OC)c3o2)cc(C(=O)Nc2cccc(C(F)(F)F)c2)c1 4.58%
CN(CC(=O)Nc1cccc(F)c1)CC(=O)Nc1cccc(S(N)(=O)=O)c1 14.2%
COc1ccc(S(=O)(=O)Nc2ccccc2C(=O)N2CCOCC2)cc1Cl -1.01%
COc1ccc(CN(C)C(=O)c2cc(S(=O)(=O)N3CCOCC3)ccc2N2CCCC2)cc1 1.5%
Cc1noc(NS(=O)(=O)c2ccc(N3Cc4ccccc4C3=O)cc2)c1C -1.64%
CCCCN1C=CC(=C2C(=O)c3ccccc3C2=O)C=C1 -3.88%
Fc1ccccc1NC(=S)Nc1ccc(CN2CCOCC2)cc1 -7.41%
COC(=O)C1CCN(C(=O)c2sc3nc(-c4ccccc4)cn3c2C)CC1 -12.9%
CCOC(=O)c1sc2nc3c(cc2c1N)COC(C(C)C)C3 (centres undefined) 3.31%
CCOC(=O)c1n[nH]c(=O)c2ccccc12 -8.51%
CCCn1c(SCC(=O)c2c(C)[nH]c(C)c2C(=O)OCC)nc2ccccc21 -4.22%
Cc1cccc(Nc2nc(-c3ccc4c(c3)OCCO4)cs2)c1 6.28%
COc1cccc(-n2nnc3c(=O)n(Cc4ccccc4Cl)cnc32)c1 -9.31%
Nc1nc(Cl)nc(N(c2ccccc2)c2ccccc2)n1 3.98%
CCOC(=O)Cn1c(CCC(=O)O)ccc1-c1ccc(F)cc1 4.16%
COc1ccc(S(=O)(=O)/C(C#N)=C/Nc2cccc(OC)c2)cc1 -6.14%
O=S(=O)(Nc1ccncc1)c1ccc(Cl)cc1 -4.03%
NC(=O)c1nsc(C(=O)N(c2cccc(F)c2)C(C(=O)NC2CCCC2)c2ccco2)c1N (centres undefined) -7.03%
COc1ccc(C(=O)N2CCN=C2SCc2cccnc2)cc1OC -4.35%
CCN(C(=O)c1ccc2c(SCC(=O)O)c3c(nc2c1)CCC3)c1cc(Cl)ccc1OC -2.82%
CC(/C=N\NC(=O)c1cc(C)oc1C)=C\c1ccccc1 -1.55%
CCN(CC)C(=O)COC(=O)c1ccc(C)c(NC(=O)c2ccco2)c1 2.46%
CN1CCN(C(=O)/C(=C\c2cccs2)NC(=O)c2ccco2)CC1 0.189%
Cc1ccc(N(Cc2cc3ccc(C)cc3[nH]c2=O)C(=O)c2cccs2)cc1 -2.97%
CCOC(=O)N1CCC(Nc2ncnc3c2cnn3-c2ccc(Cl)cc2)CC1 12.7%
CC1CCCN(c2ncnc3c2cnn3-c2ccc(Cl)cc2)C1 (centres undefined) -12.2%
c1ccc2c(Nc3nc(-c4ccncc4)nc4ccccc34)cccc2c1 4.7%
COc1cc(CCCN2CCNC[C@@H]2Cc2ccc(O)cc2)cc(OC)c1OC 15.6%
O=C(COC(=O)c1ccccc1-n1cnnn1)c1ccc(F)cc1 5.1%
COc1cccc(-n2c(N)c(-c3nc4ccccc4[nH]3)sc2=S)c1 -11.7%
COc1ccc(CC(=O)Nc2cc(C)on2)cc1 6.1%
COc1ccc(/C=C/C(=O)NC(=S)NCCc2ccc(OC)c(OC)c2)cc1 -0.406%
COc1ccc(Nc2nc(Nc3ccc(OC)cc3)nc(-n3[nH]c(=O)c(C)c3C)n2)cc1 8.07%
COc1ccccc1C(O)(C(=O)N(NC(C)=O)c1ccccc1)c1ccccc1OC -9.05%
Cc1cccc(-c2nnc(NC(=O)c3cccs3)s2)c1 -3.98%
Cc1c(C(=O)Nc2ccc(F)cc2)sc2ncn(CC(=O)N3CCCCC3)c(=O)c12 2.93%
O=C(Nc1cccc(S(=O)(=O)N2CCOCC2)c1)c1ccccn1 -1.87%
O=[N+]([O-])c1cccc(-c2nnc(-c3ccccc3)o2)c1 -12.8%
O=[N+]([O-])c1ccc(NCCOc2ccccc2Cl)nc1 -4.68%
O=C(c1cccs1)n1nc(-c2ccco2)nc1SCc1ccccc1 -5.18%
NNC(=O)c1ccc(O)cc1O 9.83%
COc1cc(=O)[nH]c(SCC(=O)Nc2nc3c(s2)CCCC3)n1 -0.723%
CN(C)CCNC(=O)c1cc2c(s1)-c1ccc(Cl)cc1SC2 14.3%
CCCCC(=O)Nc1cccc(NC(=O)c2cccc(Br)c2)c1 8.02%
O=C(Nc1nncs1)c1ccc(F)c(S(=O)(=O)N2CCCCC2)c1 -13.1%
O=C(Nc1nc(-c2cccs2)cs1)c1ccc(Cl)s1 -3.26%
Cc1ccc(-c2csc(NC(=O)c3ccc(S(=O)(=O)N4CCc5ccccc54)cc3)n2)cc1 -13.1%
COc1cc2c(cc1OC)C(C(=O)NC1CC1)C1c3ccccc3CCN1C2=O (centres undefined) -14.3%
NC(=S)N/N=C/c1cc([N+](=O)[O-])ccc1OCCOc1ccccc1 16.2%
CCC(C)c1ccc(OCc2ccc(C(=O)O)o2)cc1 (centres undefined) -8.68%
NS(=O)(=O)c1cccc(NC(=O)CNC(=O)CC23CC4CC(CC(C4)C2)C3)c1 -9.43%
CCOc1ccccc1C(=O)Nc1ccc(NC(=O)c2ccccc2)cc1 6.61%
Cc1cc(C(=O)COC(=O)c2ccco2)c(C)n1Cc1ccco1 0.924%
C=CCOc1ccn(C)c(=O)n1 0.171%
O=C1OC2(CCCCC2)OC(=O)C1=CNc1nccs1 -3.79%
Cc1ccc(C)c(N2CCN(CCN3CCCCC3)CC2)c1 -5.89%
Oc1ccccc1-c1nnc(-c2ccc(C(F)(F)F)cc2)o1 0.933%
COC(=O)C1=C(C)Nc2c(c(=O)n(C)c(=O)n2C)C1c1cccc(O)c1 (centres undefined) -4.13%
CCC(=O)N1C(C(=O)N2CCCC2)CSC1c1ccc(OC)cc1 (centres undefined) 20.6%
CNC(=O)Cn1nc(C)c2ccccc2c1=O 6.08%
O=C(CNC(=O)C12CC3CC(CC(C3)C1)C2)NCc1ccccc1 -1.98%
Cc1cc(C)cc(N(CC(=O)Nc2ccc(Br)cc2)S(=O)(=O)c2c(C)[nH]c(=O)[nH]c2=O)c1 3.96%
CCOc1ccccc1Nc1nnc(SCc2nnc(-c3cc(OC)c(OC)c(OC)c3)o2)s1 -1.36%
COc1ccc(-n2c(-c3cccc(OC)c3)nc(=S)c3c2CCCC3)cc1 -11.1%
COc1ccc(N2C(=O)C(C)(C)C2c2c(O)ccc3ccccc23)cc1 (centres undefined) -9.55%
